# PLK1 PBD inh = inhibitors of human PLK1 polo-box domain binding; actives 2.8% (n = 360,000); Potency, µM, usual class: inhibitors; P53350; AID 720504; Plk1 PBD binding of FITC phosphopeptide, fluorescence polarization; further: series mostly up to about 57 µM; nearly all actives have a fitted effect of over 65% in size
# G9a inh = inhibitors of human histone lysine methyltransferase G9a; actives 8.8% (n = 350,000); Q96KQ7; G9a H3K9 monomethylation, AlphaScreen, 2 h; Potency, µM (highest dose often 102 µM), actives largely listed as inhibitors; AID 504332; further: nearly all actives have a fitted effect of over 75% in size
#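 Methyltransferase reactions run at room temperature for 2 h (20 nM enzyme, 500 nM biotin-H3K9 peptide, 20 uM SAM) after a 15 min compound preincubation; product detected by AlphaScreen beads and anti-H3K9me1 antibody.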
# BAZ2B block = blocks human BAZ2B | Potency, µM (titrated, usually from 114 µM), usual class: inhibitors | Q9UIF8 | actives 4.4% (n = 360,000) | AlphaScreen BAZ2B-H3K14Ac peptide displacement; further: nearly all actives have a fitted effect of over 60% in size
#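 Multi-concentration screen (max 110 uM) measuring displacement of acetylated histone H3 peptide from BAZ2B by AlphaScreen, using 50 nM protein, 50 nM peptide and 10 ug/mL streptavidin donor plus Ni-chelate acceptor beads.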
# HP1b binding inh = inhibitors of HP1-beta chromodomain binding to methylated histone tails. AID 540317. Potency, µM (doses to about 114 µM), most hits filed as inhibitors. AlphaScreen HP1-beta / biotin-H3K9me3 peptide binding. actives 0.56% (n = 390,000). P83916; further: nearly all actives have a fitted effect of over 70% in size
# Target sequence (P83916 whole entry, looked up): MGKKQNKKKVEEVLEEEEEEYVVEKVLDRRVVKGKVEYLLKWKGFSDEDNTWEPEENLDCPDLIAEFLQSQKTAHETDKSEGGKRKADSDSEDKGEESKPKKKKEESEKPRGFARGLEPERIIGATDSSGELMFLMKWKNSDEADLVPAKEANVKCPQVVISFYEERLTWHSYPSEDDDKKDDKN
#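 AlphaScreen: HP1-beta (50 nM) preformed 30 min with biotin-H3(1-18)K9me3 peptide (50 nM) in PBS pH 7.4, 0.01% Tween-20. Compound added for 30 min at RT, then streptavidin donor/nickel chelate acceptor beads (10 ug/mL) for 30 min.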
# PI5P4K alpha inh = PI5P4K alpha (human) kinase inhibition | max response, % | actives 1.2% (n = 330,000) | PI5P4Kalpha enzyme, ADP-Glo luminescence, 60 min; stronger effect = lower value | P48426; active means max response of -50% or lower; inconclusive means between -30% and -50%; inactive means -30% or higher; further: value at the top dose of about 77 µM
# Target sequence (P48426 whole entry, looked up): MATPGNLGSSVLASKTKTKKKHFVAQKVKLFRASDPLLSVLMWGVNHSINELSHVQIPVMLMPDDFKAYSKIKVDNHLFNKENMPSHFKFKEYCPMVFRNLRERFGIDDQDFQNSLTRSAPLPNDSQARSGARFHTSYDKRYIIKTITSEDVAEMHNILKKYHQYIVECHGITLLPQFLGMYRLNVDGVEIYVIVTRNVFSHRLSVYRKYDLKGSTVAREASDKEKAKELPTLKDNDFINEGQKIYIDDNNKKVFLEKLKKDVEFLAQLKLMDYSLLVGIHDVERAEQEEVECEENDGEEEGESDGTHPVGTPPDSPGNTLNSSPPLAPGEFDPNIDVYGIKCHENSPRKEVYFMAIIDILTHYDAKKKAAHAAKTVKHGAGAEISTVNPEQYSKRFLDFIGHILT
#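 Human PI5P4Kalpha with substrate in 0.038 M HEPES pH 7.4, 0.28 mM EGTA, 0.1% CHAPS, 5% DMSO; reaction started with 5 microM ATP (final), 60 min at room temperature. ADP formed read by ADP-Glo luminescence.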
# JMJD2A Tudor inh = JMJD2A Tudor domain (human) inhibition | AID 504339 | actives 4.4% (n = 390,000) | Potency, µM (titrated, usually from 114 µM), hits mostly inhibitors | AlphaScreen JMJD2A-Tudor / H3K4me3 peptide binding; further: nearly all actives have a fitted effect of over 50% in size
# Hits are given with their value; . = inactive; ? = inconclusive; / = not tested or not shown; [ ] = another dose, or the depositor's remark. An excerpt weighted towards active compounds, which were near 12% of everything screened. Unless noted, the call rests on the fitted dose curve; in most records, active means well fitted curve in the direction sought with a large enough effect; inconclusive means small, poorly fitted or top-dose-only effect, or another doubt; inactive means no such curve, though single readings can be large; an effect the other way counts as inactive or inconclusive.
SMILES,PLK1 PBD inh,G9a inh,BAZ2B block,HP1b binding inh,PI5P4K alpha inh,JMJD2A Tudor inh
Cc1ccc(NC(=S)NNC(C)(C)C)cc1,.,44.7µM,.,.,.,.
CC(C)(C)c1ccc(C(=O)/C(C#N)=C/c2cccs2)cc1,7.5µM,?,50µM,?,.,?
Cc1cc2c(n1-c1ccc(C(=O)NCCc3ccc(Cl)cc3)cc1)CCCC2,/,.,.,.,/,.
COc1ccc(SN=C2C(C)=CC(=O)C=C2C)cc1,.,16µM,?,?,.,?
CN(C)NC1CCS(=O)(=O)C1 (stereo not drawn),.,10µM,?,.,/,?
O=C(NC(=S)Nc1cccnc1Cl)c1ccc(Cl)cc1,.,40µM,.,.,.,.
CC1CCCCN1S(=O)(=O)c1ccc2[nH]c(=O)cc(C(=O)NCCCN3CCCCCC3)c2c1 (stereo not drawn),.,79.4µM,.,.,.,.
O=S(=O)(c1cccc(Cl)c1Cl)N1CCN(C(=S)NCCCN2CCOCC2)CC1,?,35µM,50µM,28µM,.,1.6µM
Cc1cccc(/N=C/c2c(C)[nH]n(-c3ccccc3)c2=O)n1,.,?,?,.,.,.[11.4 µM]
COc1cc(C(c2c(C)[nH][nH]c2=O)c2c(C)[nH][nH]c2=O)ccc1OS(=O)(=O)c1ccccc1,.,22µM,.,.,/,.
CCN1c2ccccc2NC2C1C(C(C)=O)C(=O)N2c1ccc(Cl)cc1 (stereo not drawn),.,45µM,?,.,/,?
COC(=O)c1cc(=O)n(Cc2ccc3c(c2)OCO3)c(=Nc2ccc(F)cc2)s1,.,?,?,.,.,?
CC1CCc2c(C(=O)NCc3ccco3)csc2C1 (stereo not drawn),.,56µM,.,.,.,.
COc1cccc2cc(-c3ccnc(N)n3)oc12,.,.,.,.,.,.
O=C(NCCN1CCC(n2c(=O)[nH]c3ccccc32)CC1)c1cccs1,.,/,/,/,.,/
CCCCC(=O)Nc1ccc2c(c1)nc1n2CCOC1,?,.,.,.,.,79.4µM
NC(=S)N1N=C(c2ccccc2)CC1=O,.,/,/,.,.,.
Nc1nc(CN2CCC(Cc3ccccc3)CC2)nc(Nc2ccccc2)n1,.,.[12.7 µM],.,.,.,?
CCC(=S)/C=C1\Sc2ccccc2N1CCCS(=O)(=O)O,?,/,?,?,.,28µM
NC(=O)c1ccc(NS(=O)(=O)c2ccc(S(=O)(=O)N3CCCC3)cc2)cc1,.,/,/,/,.,/
Cc1oc(-c2cccc(Cl)c2)nc1CSc1nnc(C)n2c1cc1occc12,/,.,.,.,/,.
CSc1cccc(NC(=O)Cn2c3ncccc3c(=O)n2-c2ccc(C)cc2)c1,/,.,.,.,/,.
Cc1cccc(-c2nc(CN3CCN(C(=O)C4CCCO4)CC3)cs2)c1 (stereo not drawn),.,71µM,.,.,.,.
CCOC(=O)N1CCN(C(=O)CSc2nnc(-c3cc(OC)ccc3OC)o2)CC1,3.4µM,?,.,.,?,.[11.4 µM]
O=C(Nc1cc2c3c(c1)CC(=O)N3CCC2)c1ccc(Br)o1,.,?,.,.,.,.
SMILES,PLK1 PBD inh,G9a inh,BAZ2B block,HP1b binding inh,PI5P4K alpha inh,JMJD2A Tudor inh
CCc1ccc(NC(=O)CN(c2ccc(Cl)cc2)S(=O)(=O)c2ccsc2C(=O)OC)cc1,/,.,?,.,/,.
CSc1ccc(NC(=O)NCCCN2CCC(Cc3ccccc3)CC2)cc1,.,?,40µM,.,.,?
Cc1ccc(CN=Cc2[nH]c3ccc(Br)c(Cl)c3c2O)cc1,.,28µM,?,45µM,/,50µM
CN1CCN(C2=C(Cl)C(=O)N(c3ccc(Cl)c(Cl)c3)C2=O)CC1,27µM,32µM,?,.,.,22µM
O=C(NNc1ccccc1F)c1cccs1,/,/,/,.,/,.
O=[N+]([O-])c1ccc(/C=N/n2c(C3CCCCC3)n[nH]c2=S)cc1,?,?,.,.,.,89µM
Cc1ccc(Cn2c(CN3CCC(C(=O)NCc4ccccc4C)CC3)cc3ccccc32)cc1,/,.,.,.,/,.
COc1ccc(N2Cc3ccccc3C2=NC(=O)c2cncc(Br)c2)cc1,.,32µM,.,.,.,?
Nc1nc(-c2ccccc2)cn1N,.,.,?,.,.,.
Cc1ccc(C)c(NC(=O)C2(C)CCN2C(=O)C(C)C)c1 (stereo not drawn),.,/,/,/,.,/
COc1ccc(/C=C2\CN(Cc3ccccc3)C/C(=C\c3ccc(OC)cc3)C2=O)cc1,.,18µM,?,?,.,?
O=C(O)CCc1ccc(-c2cccs2)n1NC(=O)c1ccc(Cl)cc1Cl,.,56µM,.,.,/,.
CC1=NN(c2ccccc2)C(=O)/C1=C\c1cn(CCC#N)nc1-c1ccc(Cl)cc1,.,4.5µM,?,?,.,?
Cc1ccc(S(=O)(=O)N2CCOCC2)cc1NC(=O)CN1CCN(c2ccc(O)cc2)CC1,.,?,?,?,.,25µM
CCN(CC)S(=O)(=O)c1ccc(N=Nc2c(C)[nH]n(C(N)=S)c2=O)cc1,?,?,.,.,?,?
C/C(=N\Nc1ccc([N+](=O)[O-])cc1[N+](=O)[O-])c1cccnc1,.,.,?,.,.,.
Oc1c(/C=N/c2ccccn2)sc2ccccc12,.,8.9µM,40µM,.,.,?
COc1ccc(-c2nc3cnc(Oc4cccc(Cl)c4)nc3n(C3CC3)c2=O)cc1,/,.[0.501 µM],/,/,/,/
CCOC(=O)c1[nH]c2ccccc2c1NC(=S)Nc1ccccc1,.,44.7µM,?,.,.,.
Cc1c(O)ccc(C(=O)CN2CCN(c3ccccc3)CC2)c1O,.,45µM,?,.,.,.
CC1CCN(CC2CCN(C(=O)NCc3ccccc3)CC2)CC1,/,.,.,?,/,.
Cc1cccc(NC(=O)CSCC(=O)Nc2cc(S(=O)(=O)N3CCOCC3)ccc2OC(C)C)c1,.,.,.,.,.,.
Cc1cc2c(s1)c1cnn(Cc3cc(C(F)(F)F)ccc3F)c(=O)c1n2C,/,/,/,/,/,.
CCCn1c(SC2C(=O)CC(C)(C)CC2=O)nc2c1c(=O)n(C)c(=O)n2C,.,56µM,?,.,/,.
O=C(CN1CCN(c2ccccn2)CC1)Nc1cccc(F)c1,.,.,.,.,.,.
SMILES,PLK1 PBD inh,G9a inh,BAZ2B block,HP1b binding inh,PI5P4K alpha inh,JMJD2A Tudor inh
Cc1ccc(OC(=O)c2ccc3nc(C)sc3c2)cc1,19µM,.,.,.,.,.
C/C(=N\OCC(=O)OCC(=O)N(C)c1ccccc1)c1ccc2c(c1)OCO2,.,.[12.7 µM],79µM,.,.,.
CCCC(=O)Nc1ccc(C(=O)NNC(=S)NC(=O)c2cccs2)cc1,.,.[0.0925 µM],.,.,/,.
CCOc1ccc(CCNC(=O)CS(=O)Cc2nc(-c3ccc(C)cc3)oc2C)cc1 (stereo not drawn),.,?,.,.,.,?
CC(=O)C1=C(c2ccccc2)NC(=S)NC1c1cc(Cl)c(OC(C)C)c(Cl)c1 (stereo not drawn),.,.,.,?,.,.
O=C(Nc1ccc(N2CCCCC2)cc1)c1cccnc1Cl,.,50.1µM,.,.,.,.
CCc1nc2c(OCCc3cccc(OC)c3)cccn2c1N(C)C(=O)c1ccc(OC)cc1,.,/,/,/,.,/
